# BAZ2B inh – inhibitors of human BAZ2B bromodomain; Q9UIF8; AlphaScreen BAZ2B-H3K14Ac peptide displacement; Potency, µM (doses to about 114 µM), inactives show at the top dose activity change, negative = inhibition, most hits filed as inhibitors; 4.4% of 360,000 active; note: % is set by controls: 0 for no effect and ±100 for the full control effect; nearly all actives have a fitted effect of over 60% in size
#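 AlphaScreen luminescence quantifies BAZ2B engagement of H3K14Ac peptide; the protein and biotinylated peptide are both at 50 nM final, buffer PBS pH 7.4 with 0.01% Tween-20, all steps at room temperature.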
# HP1b chromo inh – blocks HP1-beta chromodomain binding to methylated histone tails. 0.56% of 390,000 active. P83916. AlphaScreen HP1-beta / biotin-H3K9me3 peptide binding. Potency, µM (highest dose often 114 µM), inactives show top-dose activity change, negative = inhibition, usual class: inhibitors; note: nearly all actives have a fitted effect of over 70% in size
# Target sequence (P83916 whole entry, looked up): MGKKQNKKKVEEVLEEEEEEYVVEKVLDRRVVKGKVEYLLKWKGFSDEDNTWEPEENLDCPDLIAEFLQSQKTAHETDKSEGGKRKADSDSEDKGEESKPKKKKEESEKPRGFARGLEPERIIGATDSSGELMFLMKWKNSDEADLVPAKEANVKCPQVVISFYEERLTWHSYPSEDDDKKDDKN
#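 AlphaScreen: HP1-beta (50 nM) preformed 30 min with biotin-H3(1-18)K9me3 peptide (50 nM) in PBS pH 7.4, 0.01% Tween-20. Compound added for 30 min at RT, then streptavidin donor/nickel chelate acceptor beads (10 ug/mL) for 30 min.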
# L3MBTL1 block – L3MBTL1 (human) inhibition. Q9Y468. Potency, µM (highest dose often 57.1 µM), inactives show at the top dose activity, negative = inhibition, usual class: inhibitors. 0.66% of 230,000 active. AlphaScreen L3MBTL1–H3K9me1 peptide binding; note: % is set by controls: 0 for no effect and ±100 for the full control effect; nearly all actives have a fitted effect of over 60% in size
#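 AlphaScreen assay: L3MBTL1 (50 nM final) was preincubated 30 min at room temperature with biotinylated H3(1-15)K9me1 peptide (75 nM final), then 30 min with library compounds; streptavidin donor and nickel chelate acceptor beads (10 ug/mL final) added, 30 min dark.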
# Sfp inh – blocks B. subtilis Sfp PPTase activity. Q9F4F7. Potency, µM, for inactives: largest response in the series, negative = inhibition, actives largely listed as inhibitors. 3.5% of 310,000 active. AID 1490. Biochemical Sfp PPTase activity, qHTS;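 note: the enzyme is Sfp with the accession as filed and its product quenches rhodamine fluorescence; 0% = enzyme reaction without inhibitor and -100% = no enzyme wells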
#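 Buffer: 50 mM Hepes-Na pH 7.6, 10 mM MgCl2, 0.01% Nonidet P-40, 0.01% BSA. Enzyme 15 nM, pre-exposed to compound 15 min; substrates then added and fluorescence change tracked over 30 min.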
# G9a inh – inhibitors of human histone lysine methyltransferase G9a | 8.8% of 350,000 active | G9a H3K9 monomethylation, AlphaScreen, 2 h | Potency, µM (doses to about 102 µM), for inactives: at the highest dose activity, negative = inhibition, most hits filed as inhibitors | AID 504332; note: % is set by controls: 0 for no effect and ±100 for the full control effect; nearly all actives have a fitted effect of over 75% in size
# Target sequence (Q96KQ7 913-1193 limits assumed): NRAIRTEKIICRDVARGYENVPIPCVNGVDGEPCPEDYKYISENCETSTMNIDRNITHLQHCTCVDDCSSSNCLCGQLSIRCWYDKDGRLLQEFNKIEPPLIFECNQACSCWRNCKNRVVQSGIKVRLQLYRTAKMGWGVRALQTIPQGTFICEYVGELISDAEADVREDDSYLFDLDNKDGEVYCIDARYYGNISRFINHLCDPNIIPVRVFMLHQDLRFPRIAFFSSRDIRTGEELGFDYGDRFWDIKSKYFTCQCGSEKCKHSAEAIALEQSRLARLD
#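 G9a (20 nM) was preincubated 15 min with compound, then reacted 2 h at room temperature with 500 nM biotin-H3K9 peptide and 20 µM SAM. Monomethyl-H3K9 detected by AlphaScreen using anti-H3K9me1 antibody.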
# JMJD2A Tudor inh – JMJD2A Tudor domain (human) inhibition; 4.4% of 390,000 active; O75164; AID 504339; Potency, µM (titrated, usually from 114 µM), for inactives: at the top dose activity change, negative = inhibition, most hits filed as inhibitors; AlphaScreen JMJD2A-Tudor / H3K4me3 peptide binding; note: % is set by controls: 0 for no effect and ±100 for the full control effect; nearly all actives have a fitted effect of over 50% in size
# Active calls of the source: *; ? = inconclusive; · = not tested or not shown; ! = not confirmed by another sample; [ ] = remark or other dose. Shown are actives, neighbours in structure and some others; about 12% of the full set was active somewhere. Calls come from the whole dose curve; as a rule, active = well fitted curve in the direction sought with a large enough effect; inconclusive = small, poorly fitted or top-dose-only effect, or another doubt; inactive = no such curve, though single readings can be large; an effect the other way counts as inactive or inconclusive. Potency is the fitted concentration of half-maximal effect.
SMILES,BAZ2B inh,HP1b chromo inh,L3MBTL1 block,Sfp inh,G9a inh,JMJD2A Tudor inh
COc1ccc(-c2cc3nnc(-c4ccccc4)nc3s2)cc1,-6%,30%,-6%,40µM*,?,-9%
Cc1cc(C(=O)CSc2nnc(-c3cccs3)n2Cc2ccccc2)c(C)n1C,·,-22%,-12%,-23%,?,?
COc1c(O)cc2c(c1O)[C@@H]1O[C@H](CO)[C@@H](O)[C@H](O)[C@H]1OC2=O,-1%,44%,·,18%,9%[2.33 µM],3%
Cc1ccc(NS(=O)(=O)c2ccc(Br)s2)nc1,-31%,-14%,-8%[11.4 µM],?,40µM*,-20%
COc1ccc(C2CC(c3ccccc3O)=NN2c2ccccc2)cc1 (configuration not stated),·,183%,·,·,·,133%
CCOc1ccc(C=NNc2ccc(S(=O)(=O)Nc3ccccc3C(=O)O)cc2[N+](=O)[O-])cc1,·,40µM*,16µM*,·,·,22µM*
CN1C(=O)/C(=C2\SC(=S)N(CCCCCC(=O)O)C2=O)c2ccccc21,-21%,40µM*,·,18%,-27%,?
Cc1cc(C)c2ccc(N)nc2c1O,10%,13%,4%,15%,?,-6%[57.1 µM]
CN(CC(=O)Nc1ccc(F)c(F)c1F)C(=O)CCc1nc2sc3c(c2c(=O)[nH]1)CCCC3,50µM*,-7%,?,·,50µM*,-36%
CCC(=O)N1CCc2cc(S(=O)(=O)NC(CC(C)C)C(=O)NCc3ccc(F)cc3)ccc21 (configuration not stated),·,24%,·,·,4%[59 µM],-16%
COc1cc(/C=N/n2c(-c3cc(C)[nH]n3)n[nH]c2=S)cc(OC)c1O,?,?,-4%,28µM*,5µM*,3.5µM*
CCOc1c(Cl)cc(Cl)cc1CNCCSc1nnnn1C,-17%,41%,·,·,-25%[59 µM],-13%
Cc1ccc(NC(=O)c2sc3nc(-c4ccc(F)cc4)ccc3c2N)cc1F,0%,39%,·,·,-35%[59 µM],2%
CC1CCCC(C)N1C(=C(Cl)Cl)C(=C1SCCS1)[N+](=O)[O-] (configuration not stated),18µM*,?,·,0%,35µM*,-19%[11.4 µM]
COc1ccc(Nc2nc(N)c([N+](=O)[O-])c(N3CCOCC3)n2)cc1,?,22%,-11%,-1%,?,?
CCOc1ccccc1NC(=O)C1CCN(S(=O)(=O)c2ccccc2)CC1,0%,16%,·,·,-8%[59 µM],-13%
CN=c1scc(-c2cccs2)n1/N=C/c1ccccc1O,?,?,-25%,-15%,7%[59 µM],-35%[57.1 µM]
O=[N+]([O-])c1ccc(/C([O-])=C(/C(=S)NCc2ccco2)[n+]2ccccc2)cc1,?,-5%,?,8.9µM*,35µM*,-33%
CN(C)c1ccc(/C=C(/NC(=O)c2ccccc2)C(=O)NCCCn2ccnc2)cc1,35µM*,1%,·,1%,8%[0.0925 µM],-35%
CC(C)c1ccc(S(=O)(=O)N2CCN(CC(=O)Nc3ccc(Cl)cc3F)CC2)cc1,12%,38%,3%,·,-10%[12.7 µM],-10%
Cc1ccc(C2/C(=C(/O)c3ccccc3)C(=O)C(=O)N2CCN2CCOCC2)o1 (configuration not stated),-30%,35%,-8%,-1%,?,-29%
CSc1nc(-c2ccco2)nn1S(=O)(=O)c1ccc(C)cc1,-7%,3%,2%,45µM*,40µM*,-12%
CC(=O)Nc1cc2c(=O)n(Cc3ccccc3)c(C)nc2cc1N1CCOCC1,?,20%,5%,10%,50µM*,-17%
CC(=O)c1cccc(CN2CCc3ccc(NC(=O)C4CCCO4)cc3C2)c1 (configuration not stated),-1%,32%,·,6%,84%,-10%
Cc1nc(N2CCN(c3ccccc3O)CC2)c2c(-c3ccccc3)csc2n1,40µM*,?,·,-8%,?,?
SMILES,BAZ2B inh,HP1b chromo inh,L3MBTL1 block,Sfp inh,G9a inh,JMJD2A Tudor inh
COCCn1c(=O)c(-c2cccc(C#N)c2)nc2cnc(N3CCOCC3)nc21,·,·,·,7%,8%[0.501 µM],·
COC(=O)c1cc(S(=O)(=O)N2CCOCC2)c(Cl)cc1N1CCOCC1,-4%,31%,·,9%,-42%[59 µM],3%
O=C(NCc1cccs1)c1ccc2c(c1)sc1nc(-c3ccc(F)cc3)cn12,-17%,42%,·,·,10µM*,-19%
CCS(=O)(=O)n1nc(-c2ccco2)nc1SC,21%,?,·,35µM*,?,28µM*
Cc1ccc(N2C(=O)N(CC(=O)C(C)(C)C)c3ccccc3S2(=O)=O)cc1C,8%,26%,·,·,32%[59 µM],-15%
Cc1ccc(NC(=O)c2ccc3ncsc3c2)cc1S(=O)(=O)N(C)C,56µM*,·,·,56µM*,?,·
CCc1nc2oc3cc(OC)ccc3c(=O)c2c(=O)n1-c1ccccc1,5%,14%,·,4%,-7%[12.7 µM],?
CC(C)CNc1ncnc2c1sc1nc(N3CCOCC3)c3c(c12)CC(C)(C)OC3,8%,10%,-3%,24%,-8%,-10%
Cc1ccc(-c2noc(C3CCCN(S(=O)(=O)c4ccc5ccccc5c4)C3)n2)o1 (configuration not stated),-10%,-1%,·,-18%,35µM*,-28%
O=C(COc1ccccc1)NCc1n[nH]c(=S)n1-c1ccccc1,-18%,40%,·,3%,20µM*,8.9µM*
Cc1ccc(S(=O)(=O)Nc2ccc3c(c2)n(C)c(=O)n3C)c(C)c1,-14%,21%[57 µM],2%,-3%,·,-7%
CCOc1ccc(C(=O)CSc2nc3cc(C(=O)NC4CCCC4)ccc3c(=O)n2CC2CCCO2)cc1 (configuration not stated),2%,34%,·,·,-1%[59 µM],4%
CCCN(CCO)Cc1ccc(F)c(Br)c1,79µM*,?,1%,-20%,16µM*,14µM*
CCN(CC)CCOC(=O)C1(c2ccccc2)CCCC1,-2%,37%,·,13%,-41%[12.7 µM],0%
C[C@@](N)(C(=O)O)c1ccc(C(=O)O)cc1,·,·,·,50µM*!,27%[59 µM],·
COc1ccc2c(c1)C(=O)[C@H](OC(=O)Nc1cc(OC)c(OC)c(OC)c1)[C@@H](c1ccc(OC)c(Br)c1)O2,·,·,·,-2%,·,·
CCN(CC)C(=O)CC(c1ccc(F)cc1)c1ccco1 (configuration not stated),-26%,20%,21%[11.4 µM],-28%,14µM*,-7%
CC1CCCC(C)N1CC(O)COCc1ccccc1F (configuration not stated),?,?,·,-3%,-8%[2.33 µM],50µM*

# Screening results as filed in PubChem BioAssay.
